According to PubChem BioAssay (NCATS):
Unmarked numbers belong to inactive results. Records with an inconclusive call do not appear. Activity calls are given as the source filed them. Unless noted, calls come from the whole dose curve; as a rule, active = well fitted curve in either direction with a large enough effect (not every such curve was filed as active); inconclusive = small, poorly fitted or top-dose-only effect, or another doubt; inactive = flat fitted curve, though single readings scatter.

Key:
[1] = target: Lysosomal acid glucosylceramidase (Homo sapiens) (UniProt P04062); experiment: Glucocerebrosidase-p2 (AID 348; in the data active = potency below about 10 µM; note: potency is the fitted concentration of half-maximal effect); conditions: purified GBA, blue fluorogenic substrate, 40 min
In short: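 Compounds titrated from 0.6 nM upwards against 0.2 nM enzyme in pH 5.9 citric acid/KH2PO4, taurocholate, tween-20; blue fluorogenic substrate 80 uM, 40 min room temperature, stopped and read Ex 365/Em 440 for AC50.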

[2] = AP1 Signaling Pathway (AID 357); conditions: ME-180 AP-1-bla reporter, EGF-induced, beta-lactamase ratio, 5 h; at 7.69 µM (top of the series) unless noted;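 note: ME-180 reporter cells stimulated with EGF at its EC50 level; % is set by controls: 0 for no effect and ±100 for the full control effect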
In short: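 Cells are seeded overnight, exposed to compound titrations and an EC50 level of EGF for 5 hours at 37 °C, then loaded with CCF4 dye for 2.5 hours. Beta-lactamase activity under the AP-1 element is read as a blue/green ratio.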

[3] = target: Cytochrome P450 1A2 (Homo sapiens) (UniProt P05177); experiment: p450-cyp1a2 (AID 410; calls by dose curve; note: potency is the fitted concentration of half-maximal effect;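 for activity change, negative = inhibition: -100% = full effect of reference inhibitor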); conditions: recombinant CYP1A2, luciferin-ME demethylation, luminescence; series mostly up to 11.4 µM
In short: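 Inhibition was calculated relative to 57 uM furafylline (full inhibition). The reaction used human CYP1A2 at 20nM with Luciferin-ME at its Km, 100uM, driven by an NADPH-regenerating system for 60 min at room temperature.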

[4] = target: Glucocorticoid receptor (Homo sapiens) (UniProt P04150); experiment: GR-GFP Redistribution (AID 450;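 active = compounds whose dose series gives a full or clear partial fitted curve of increased nuclear translocation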; note: potency is the fitted concentration of half-maximal effect); conditions: U2OS GR-GFP nuclear translocation, laser cytometry, 2 h
[5] = target: Glucocorticoid receptor (Homo sapiens) (UniProt P04150); experiment: GR-EFC Redistribution (AID 451; calls by dose curve; note: potency is the fitted concentration of half-maximal effect); conditions: CHO-K1 GR-EFC translocation, beta-gal luminescence, 2 h
In short: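 Translocation of GR-ED fusion to nuclear EA restores b-gal, read by luminescence after 1 h room-temperature detection. Engineered CHO-K1 biosensor cells, 1,000/well, exposed 2 h at 37 C to titrations up to 46 uM final.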

[6] = target: Mitogen-activated protein kinase 10 (Mus musculus) (UniProt Q61831); experiment: JNK3 AlphaScreen Assay (AID 530); conditions: JNK3 lysate, c-Jun phosphorylation; series mostly up to 11.4 µM;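 note: kinase came from lysate of stimulated human HepG2 cells; signal reports phosphorylation of biotinylated GST-cJun 1-79 at Ser73 with 10 µM ATP; % is set by controls: 0 for no effect and ±100 for the full control effect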
In short: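 Room-temperature AlphaScreen kinase assay; pre-activated HepG2 lysate as JNK3 source, biotin-GST-cJun(1-79) substrate, 10 uM ATP, compound 15 min preincubation.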

[7] = target: 3',5'-cyclic-AMP phosphodiesterase 4B (Homo sapiens) (UniProt Q07343); experiment: qHTS Assay for Inhibitors of PDE-IV (AID 607; active = well fitted activation curve with a large enough effect in the main read-out, with a control signal flat, not every such curve was filed as active; note: % of control where 0% means no effect); conditions: HEK293 ACTOne CNG channel cells, membrane potential fluorescence; series mostly up to 22.9 µM
In short: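 Cell-based read-out of cAMP via a modified cyclic nucleotide-gated channel and membrane potential dye (535/590 nm) in HEK293 cells expressing PDE4 endogenously. Compounds tested up to 22.9 uM final; 100 uM RO 20-1724 reference.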

[8] = target: Cytochrome P450 2C9 (Homo sapiens) (UniProt P11712); experiment: qHTS Assay for Inhibitors and Substrates of Cytochrome P450 2C9 (AID 883; active = well fitted curve in the direction sought with a large enough effect; an effect the other way counts as inactive or inconclusive; note: nearly all actives have a fitted effect of over 60% in size; note: potency is the fitted concentration of half-maximal effect; for activity change, negative = inhibition: % is set by controls: 0 for no effect and ±100 for the full control effect); conditions: recombinant CYP2C9, luciferin-H luminescence, 60 min; series mostly up to 11.4 µM
In short: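 Inhibition of CYP2C9 is scored as loss of luminescence, with 57uM sulphaphenazole defining 100% inhibition. Substrate Luciferin-H is used at 100uM, equal to its KM; enzyme at 10nM in 25mM KPO4, 60 min at 37C with NADPH regeneration.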

[9] = target: Cytochrome P450 3A4 (Homo sapiens) (UniProt P08684); experiment: qHTS Assay for Activators of Cytochrome P450 3A4 (AID 885; active = well fitted curve in the direction sought with a large enough effect; an effect the other way counts as inactive or inconclusive; note: nearly all actives have a fitted effect of over 65% in size); conditions: recombinant CYP3A4, Luciferin-PPXE luminescence, 60 min; series mostly up to 11.4 µM
In short: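 Signal was normalized against complete inhibition by 57 uM ketoconazole. The reaction used 20nM CYP3A4 with 25uM Luciferin-PPXE, 10-min compound preincubation and a 60-min NADPH-supported step at RT.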

[10] = Stat Signaling Pathway (AID 446); conditions: ME-180 SIE beta-lactamase reporter, IL-6 stimulated, 5 h; at 7.69 µM (top of the series) unless noted;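 note: ME-180 cervical cancer cells given 40 pM IL-6 alongside compound; SIE-controlled beta-lactamase reporter measured as 460/530 nm FRET emission ratio; % is set by controls: 0 for no effect and ±100 for the full control effect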
In short: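 Reporter line: ME-180 cervical carcinoma, SIE-beta-lactamase. Treatment: compound with 40 pM IL-6, 5 hrs, 37 C, in low-serum OPTI-MEM with 10 mM HEPES pH 7.3. Detection: 460/530 nm fluorescence.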

[11] = target: Cytochrome P450 3A4 (Homo sapiens) (UniProt P08684); experiment: qHTS Assay for Inhibitors and Substrates of Cytochrome P450 3A4 (AID 884; active = well fitted curve in the direction sought with a large enough effect; an effect the other way counts as inactive or inconclusive; note: potency is the fitted concentration of half-maximal effect; nearly all actives have a fitted effect of over 50% in size); conditions: recombinant CYP3A4, Luciferin-PPXE luminescence; series mostly up to 57.1 µM
In short: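 20 nM human CYP3A4 with 25 uM Luciferin-PPXE (at KM) in 200 mM KPO4, preincubated 10 min with compound; NADPH regeneration started a 60 min RT reaction. Luciferin detected by luminescence, normalized to 57 uM ketoconazole as full inhibition.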

[12] = target: Cytochrome P450 2D6 (Homo sapiens) (UniProt P10635); experiment: qHTS Assay for Inhibitors and Substrates of Cytochrome P450 2D6 (AID 891; active = well fitted curve in the direction sought with a large enough effect; an effect the other way counts as inactive or inconclusive; note: nearly all actives have a fitted effect of over 60% in size; note: potency is the fitted concentration of half-maximal effect); conditions: recombinant CYP2D6, luciferin-ME EGE luminescence; series mostly up to 11.4 µM
In short: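 Human CYP2D6 (5 nM) with 30 uM Luciferin-ME EGE (at Km) in 100 mM KPO4, compound preincubated 10 min, then NADPH regeneration system for 60 min at room temperature. Luciferin read by luminescence; normalized to 1.43 uM quinidine.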

[13] = target: Cytochrome P450 2C19 (Homo sapiens) (UniProt P33261); experiment: qHTS Assay for Inhibitors and Substrates of Cytochrome P450 2C19 (AID 899; active = well fitted curve in the direction sought with a large enough effect; an effect the other way counts as inactive or inconclusive; note: nearly all actives have a fitted effect of over 60% in size; note: potency is the fitted concentration of half-maximal effect); conditions: recombinant CYP2C19, luciferin-H EGE luminescence; series mostly up to 11.4 µM
In short: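 5nM enzyme + 10uM Luciferin-H EGE (=KM), 50mM KPO4; cpd pin-transferred, 10 min 37C; NADPH regen, 60 min 37C; stopped w/ luciferin detection reagent, 20 min; luminescence. Normalized to 57uM ketoconazole (AC100).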

Sequence of Cytochrome P450 1A2 (Homo sapiens) (P05177 whole entry, looked up): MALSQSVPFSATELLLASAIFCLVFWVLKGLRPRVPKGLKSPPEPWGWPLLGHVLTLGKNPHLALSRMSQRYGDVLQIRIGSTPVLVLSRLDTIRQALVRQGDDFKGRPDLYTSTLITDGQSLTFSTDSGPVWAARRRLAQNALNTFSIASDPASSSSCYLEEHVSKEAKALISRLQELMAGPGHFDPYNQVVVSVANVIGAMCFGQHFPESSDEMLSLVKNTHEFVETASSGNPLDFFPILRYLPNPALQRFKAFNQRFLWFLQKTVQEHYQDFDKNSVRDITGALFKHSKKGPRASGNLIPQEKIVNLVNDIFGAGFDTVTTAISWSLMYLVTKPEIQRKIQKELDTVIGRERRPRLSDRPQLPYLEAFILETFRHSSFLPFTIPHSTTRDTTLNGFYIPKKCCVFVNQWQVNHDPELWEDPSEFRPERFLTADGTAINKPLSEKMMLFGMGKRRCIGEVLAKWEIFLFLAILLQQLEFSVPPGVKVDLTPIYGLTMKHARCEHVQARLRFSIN
Sequence of Cytochrome P450 2C19 (Homo sapiens) (P33261 whole entry, looked up): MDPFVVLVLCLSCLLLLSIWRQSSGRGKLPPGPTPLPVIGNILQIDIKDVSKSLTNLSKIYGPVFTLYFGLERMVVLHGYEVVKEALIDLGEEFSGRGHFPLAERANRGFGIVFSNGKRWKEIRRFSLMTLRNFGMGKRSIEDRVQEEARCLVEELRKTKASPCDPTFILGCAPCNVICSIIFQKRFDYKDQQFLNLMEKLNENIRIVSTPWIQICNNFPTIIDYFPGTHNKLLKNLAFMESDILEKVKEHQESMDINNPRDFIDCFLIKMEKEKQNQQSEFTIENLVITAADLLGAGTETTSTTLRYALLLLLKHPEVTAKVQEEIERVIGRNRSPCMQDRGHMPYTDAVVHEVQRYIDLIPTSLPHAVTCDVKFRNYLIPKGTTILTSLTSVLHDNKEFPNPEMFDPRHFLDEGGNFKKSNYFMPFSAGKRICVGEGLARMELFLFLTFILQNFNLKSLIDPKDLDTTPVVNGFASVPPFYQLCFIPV
Sequence of 3',5'-cyclic-AMP phosphodiesterase 4B (Homo sapiens) (Q07343 whole entry, looked up): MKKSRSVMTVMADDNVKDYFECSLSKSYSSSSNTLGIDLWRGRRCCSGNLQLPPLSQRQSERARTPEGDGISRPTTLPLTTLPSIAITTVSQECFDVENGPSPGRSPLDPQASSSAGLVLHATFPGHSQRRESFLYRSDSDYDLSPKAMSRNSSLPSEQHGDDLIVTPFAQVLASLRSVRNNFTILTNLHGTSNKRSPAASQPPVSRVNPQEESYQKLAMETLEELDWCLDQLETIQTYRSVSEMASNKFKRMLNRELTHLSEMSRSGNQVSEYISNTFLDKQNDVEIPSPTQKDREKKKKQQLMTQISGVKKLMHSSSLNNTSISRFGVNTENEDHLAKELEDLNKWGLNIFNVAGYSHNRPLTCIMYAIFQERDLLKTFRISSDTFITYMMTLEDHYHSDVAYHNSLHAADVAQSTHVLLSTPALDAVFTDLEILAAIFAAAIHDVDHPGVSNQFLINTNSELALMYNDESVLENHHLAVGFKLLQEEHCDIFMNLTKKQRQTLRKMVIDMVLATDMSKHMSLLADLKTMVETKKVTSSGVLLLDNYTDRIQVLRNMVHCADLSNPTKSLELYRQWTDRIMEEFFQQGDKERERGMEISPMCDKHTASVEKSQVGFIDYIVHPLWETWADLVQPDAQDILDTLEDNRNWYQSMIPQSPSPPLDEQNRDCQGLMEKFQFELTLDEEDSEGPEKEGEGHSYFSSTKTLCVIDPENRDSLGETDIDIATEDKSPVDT
Sequence of Cytochrome P450 3A4 (Homo sapiens) (P08684 whole entry, looked up): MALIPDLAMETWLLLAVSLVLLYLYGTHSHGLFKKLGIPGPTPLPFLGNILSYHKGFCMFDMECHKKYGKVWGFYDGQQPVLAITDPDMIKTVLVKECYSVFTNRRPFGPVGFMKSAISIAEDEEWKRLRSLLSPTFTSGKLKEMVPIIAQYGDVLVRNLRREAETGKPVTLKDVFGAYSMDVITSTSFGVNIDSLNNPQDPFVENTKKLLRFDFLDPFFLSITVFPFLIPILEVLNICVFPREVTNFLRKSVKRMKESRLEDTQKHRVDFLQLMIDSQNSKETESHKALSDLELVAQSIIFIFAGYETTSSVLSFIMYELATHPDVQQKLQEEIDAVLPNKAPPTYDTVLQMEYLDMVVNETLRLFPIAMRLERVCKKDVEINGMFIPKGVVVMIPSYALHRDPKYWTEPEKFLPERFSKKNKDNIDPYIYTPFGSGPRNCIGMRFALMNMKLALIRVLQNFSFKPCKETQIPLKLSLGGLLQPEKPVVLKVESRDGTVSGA
Sequence of Glucocorticoid receptor (Homo sapiens) (P04150 whole entry, looked up, the tested form may be a part): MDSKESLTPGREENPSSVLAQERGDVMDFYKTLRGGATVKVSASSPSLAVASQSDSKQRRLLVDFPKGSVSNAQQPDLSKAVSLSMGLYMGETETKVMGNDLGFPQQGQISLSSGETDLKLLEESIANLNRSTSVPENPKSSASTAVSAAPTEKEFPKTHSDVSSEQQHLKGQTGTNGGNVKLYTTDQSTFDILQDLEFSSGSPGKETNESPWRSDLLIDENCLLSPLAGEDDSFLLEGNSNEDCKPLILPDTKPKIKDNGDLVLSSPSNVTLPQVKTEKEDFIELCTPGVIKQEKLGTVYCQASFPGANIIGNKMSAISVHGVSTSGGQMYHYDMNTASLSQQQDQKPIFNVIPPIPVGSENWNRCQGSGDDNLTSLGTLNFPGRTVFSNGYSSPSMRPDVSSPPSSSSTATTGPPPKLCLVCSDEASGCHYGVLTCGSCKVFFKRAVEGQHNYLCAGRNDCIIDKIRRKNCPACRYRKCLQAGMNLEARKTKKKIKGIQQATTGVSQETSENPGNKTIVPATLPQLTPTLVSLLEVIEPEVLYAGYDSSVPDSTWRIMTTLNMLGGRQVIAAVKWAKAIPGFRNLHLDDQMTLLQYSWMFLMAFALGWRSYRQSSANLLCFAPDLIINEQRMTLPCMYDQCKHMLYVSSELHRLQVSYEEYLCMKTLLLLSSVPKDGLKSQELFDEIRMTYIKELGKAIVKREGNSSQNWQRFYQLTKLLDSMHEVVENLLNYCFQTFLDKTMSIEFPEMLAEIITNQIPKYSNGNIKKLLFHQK
Sequence of Lysosomal acid glucosylceramidase (Homo sapiens) (P04062 whole entry, looked up): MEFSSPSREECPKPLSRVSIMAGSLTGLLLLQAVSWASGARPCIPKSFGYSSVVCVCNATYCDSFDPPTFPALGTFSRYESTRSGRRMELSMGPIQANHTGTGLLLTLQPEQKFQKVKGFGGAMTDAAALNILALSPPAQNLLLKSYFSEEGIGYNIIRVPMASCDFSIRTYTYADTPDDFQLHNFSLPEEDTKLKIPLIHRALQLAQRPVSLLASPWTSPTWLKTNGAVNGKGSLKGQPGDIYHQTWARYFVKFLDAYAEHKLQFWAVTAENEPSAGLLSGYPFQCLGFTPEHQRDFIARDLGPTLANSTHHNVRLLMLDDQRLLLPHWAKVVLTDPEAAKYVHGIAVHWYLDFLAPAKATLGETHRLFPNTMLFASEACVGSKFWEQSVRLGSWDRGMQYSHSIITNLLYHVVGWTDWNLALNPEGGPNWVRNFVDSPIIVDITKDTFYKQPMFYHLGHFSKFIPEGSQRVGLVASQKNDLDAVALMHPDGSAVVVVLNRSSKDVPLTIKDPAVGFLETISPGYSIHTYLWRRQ
Sequence of Cytochrome P450 2D6 (Homo sapiens) (P10635 whole entry, looked up): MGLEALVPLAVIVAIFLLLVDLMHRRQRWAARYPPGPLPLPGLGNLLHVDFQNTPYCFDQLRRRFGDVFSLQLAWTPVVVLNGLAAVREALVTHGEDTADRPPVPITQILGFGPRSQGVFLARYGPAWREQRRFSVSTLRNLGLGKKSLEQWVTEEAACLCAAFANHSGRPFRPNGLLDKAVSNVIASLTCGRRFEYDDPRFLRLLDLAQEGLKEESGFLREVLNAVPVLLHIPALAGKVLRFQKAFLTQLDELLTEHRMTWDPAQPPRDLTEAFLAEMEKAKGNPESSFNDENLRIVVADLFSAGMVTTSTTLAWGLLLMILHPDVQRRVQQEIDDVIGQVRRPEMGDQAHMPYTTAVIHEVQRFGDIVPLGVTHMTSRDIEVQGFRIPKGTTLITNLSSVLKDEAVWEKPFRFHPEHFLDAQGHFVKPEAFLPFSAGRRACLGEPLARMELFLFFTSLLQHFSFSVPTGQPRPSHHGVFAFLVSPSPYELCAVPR
Sequence of Cytochrome P450 2C9 (Homo sapiens) (P11712 whole entry, looked up): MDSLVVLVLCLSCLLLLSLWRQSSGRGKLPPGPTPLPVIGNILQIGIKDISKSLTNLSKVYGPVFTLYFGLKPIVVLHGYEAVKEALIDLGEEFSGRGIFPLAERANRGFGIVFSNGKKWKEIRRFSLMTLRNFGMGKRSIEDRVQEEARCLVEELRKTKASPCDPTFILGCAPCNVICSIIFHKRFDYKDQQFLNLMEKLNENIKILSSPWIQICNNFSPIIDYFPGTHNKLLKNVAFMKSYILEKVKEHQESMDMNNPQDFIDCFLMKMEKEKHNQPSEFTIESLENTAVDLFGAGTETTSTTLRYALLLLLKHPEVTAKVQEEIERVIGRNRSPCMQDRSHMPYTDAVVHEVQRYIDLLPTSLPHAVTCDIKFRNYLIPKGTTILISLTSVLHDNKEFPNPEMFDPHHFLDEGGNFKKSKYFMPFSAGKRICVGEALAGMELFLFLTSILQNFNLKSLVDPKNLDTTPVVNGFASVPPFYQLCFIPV

| SMILES | Potency [1] | activity change, negative = inhibition [2] | Potency [3] | Potency [4] | Potency [5] | Potency [6] | Potency [7] | Potency [8] | Potency [9] | activity change, negative = inhibition [3] | activity, negative = inhibition [10] | Potency [11] | Potency [12] | Potency [13] |
| --- | --- | --- | --- | --- | --- | --- | --- | --- | --- | --- | --- | --- | --- | --- |
| COc1ccc(C(=O)CCN(C)C)c2ccccc12 | > 11.4 µM | -15.5% | 1.58 µM (active) | > 46 µM | > 9.22 µM | inactive | inactive | 3.98 µM (active) | inactive | – | – | – | – | – |
| OC[C@@H]1O[C@@H](n2cnc3c(SCc4ccccc4)ncnc32)[C@@H](O)[C@H]1O | > 11.4 µM | 3.13% | – | > 46 µM | > 9.22 µM | inactive | inactive | – | – | -17.2% [at 2.29 µM] | – | – | – | – |
| COc1ccc(Cc2ccccc2C(=O)O)c2ccccc12 | > 11.4 µM | -1.93% | – | > 46 µM | > 9.22 µM | – | inactive | 3.98 µM (active) | – | 2.8% [at 2.29 µM] | -28.9% | – | – | – |
| Cc1ccccc1C(=N)c1ccccc1Cc1cccc2ccccc12 | > 11.4 µM | 5.2% | – | – | > 9.22 µM | inactive | inactive | – | inactive | -17.7% [at 2.29 µM] | 9.25% | – | – | – |
| c1ccc2c(c1)-c1ccccc1C2N1CC2CCC(CC2)C1 | > 11.4 µM | 22.5% | 0.501 µM (active) | > 46 µM | > 9.22 µM | – | inactive | – | – | – | 17.6% | – | – | – |
| CN(C)S(=O)(=O)c1ccc(Nc2ccc(O)c3c2C(=O)c2c([N+](=O)[O-])ccc(O)c2C3=O)cc1 | > 11.4 µM | -13.4% | 0.126 µM (active) | > 46 µM | > 9.22 µM | – | inactive | – | inactive | – | 23.6% | – | – | – |
| CN1CCc2ccccc2[C@@H]1Cc1ccccc1NC(=O)c1sc2ccccc2c1Cl | > 11.4 µM | -4.19% | 5.01 µM (active) | – | > 9.22 µM | inactive | inactive | – | inactive | – | 4.41% | 1.58 µM (active) | 0.0794 µM (active) | 2.51 µM (active) |
| c1ccc(SC(Sc2ccccc2)c2ccc3c(c2)OCO3)cc1 | > 11.4 µM | -9.51% | 0.501 µM (active) | > 46 µM | > 9.22 µM | – | inactive | 3.16 µM (active) | inactive | – | -12% | – | 3.16 µM (active) | 0.0316 µM (active) |
| N#Cc1ccc(CN2CC3(CCN(C(=O)c4cc(C(F)(F)F)cc(C(F)(F)F)c4)CC3)C2)cc1 | > 11.4 µM | -21.3% | inactive | – | > 46 µM | inactive | inactive | – | – | – | 7.48% | – | – | – |
| CC(C)Cn1cnc2c(SCc3ccc(Cl)cc3Cl)nc(N)nc21 | > 11.4 µM | -27.8% | 1.26 µM (active) | > 46 µM | > 9.22 µM | inactive | inactive | – | inactive | – | – | 3.98 µM (active) | – | 2 µM (active) |
| O=C(O)c1ccccc1N[C@H](c1ccccc1)c1ccc2cccnc2c1O | > 11.4 µM | 0.796% | 1.58 µM (active) | – | > 9.22 µM | – | inactive | – | – | – | -21.5% | – | – | 3.98 µM (active) |
| NS(=O)(=O)c1ccc(N=Nc2nc3[nH]cnc(=S)c3[nH]2)cc1 | > 11.4 µM | 2.31% | 6.31 µM (active) | > 46 µM | – | inactive | inactive | – | – | – | 14.2% | – | – | – |
| Nc1ccccc1S[C@@H](C[N+](=O)[O-])c1ccc2c(c1)OCO2 | > 11.4 µM | 11.2% | 0.631 µM (active) | > 46 µM | > 9.22 µM | inactive | – | – | inactive | – | -19.6% | – | 3.98 µM (active) | 1.58 µM (active) |
| Nc1cccc2nsnc12 | > 11.4 µM | 20.1% | – | > 46 µM | > 9.22 µM | – | inactive | inactive | – | -15.3% [at 2.29 µM] | 2.62% | – | inactive | inactive |
| Cc1cc(O)c(-c2cc(O)c(C)cc2O)cc1O | > 11.4 µM | -22.9% | 3.98 µM (active) | > 46 µM | > 9.22 µM | inactive | inactive | 1.26 µM (active) | inactive | – | – | – | inactive | 0.794 µM (active) |
| COc1ccc(C[N+](C)(C)N)cc1OC | > 11.4 µM | 0.59% | inactive | > 46 µM | > 9.22 µM | – | inactive | – | – | – | 7.15% | – | – | – |
